# High-throughput results: PubChem, The Scripps Research Institute Molecular Screening Center
# Most compounds without a hit are left out; they make up all but 3.5% or so of the library.
# FBW7 activator – FBW7 E3 ligase activators, primary screen, biochemical, AlphaScreen, human; F-box/WD repeat-containing protein 7 (Homo sapiens), Q969H0; AlphaScreen FBW7–phospho-cyclin E peptide binding, activator screen; normalized activity (activation), % at 26.1 µM; 0.13% of 650,000 active; AID 1259310, 2017; in the data active = normalized activity above about 1.9%;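 note: purified mutant Fbw7 with reduced substrate affinity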
# Target sequence (Q969H0 whole entry, looked up): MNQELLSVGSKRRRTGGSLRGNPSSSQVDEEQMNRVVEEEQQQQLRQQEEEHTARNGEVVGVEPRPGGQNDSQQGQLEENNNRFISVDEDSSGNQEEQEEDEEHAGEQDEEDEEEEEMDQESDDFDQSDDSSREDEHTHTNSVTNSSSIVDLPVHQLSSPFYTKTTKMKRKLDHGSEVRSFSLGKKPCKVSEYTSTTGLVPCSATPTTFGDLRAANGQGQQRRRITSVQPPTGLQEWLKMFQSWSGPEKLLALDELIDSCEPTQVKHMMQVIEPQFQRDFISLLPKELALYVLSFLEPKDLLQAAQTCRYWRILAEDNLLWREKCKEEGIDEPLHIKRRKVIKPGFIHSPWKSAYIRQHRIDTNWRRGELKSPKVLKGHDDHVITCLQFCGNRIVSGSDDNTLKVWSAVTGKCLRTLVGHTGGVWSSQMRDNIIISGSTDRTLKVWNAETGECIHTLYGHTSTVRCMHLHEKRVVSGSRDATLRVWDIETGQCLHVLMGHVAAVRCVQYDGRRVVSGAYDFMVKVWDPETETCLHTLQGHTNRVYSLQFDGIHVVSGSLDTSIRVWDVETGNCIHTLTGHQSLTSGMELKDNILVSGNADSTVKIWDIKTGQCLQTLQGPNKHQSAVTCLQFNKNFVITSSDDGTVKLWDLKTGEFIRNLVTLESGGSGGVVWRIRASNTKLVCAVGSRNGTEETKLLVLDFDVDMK
# MITF inh – MITF inhibitors, primary screen, biochemical, AlphaScreen, human | inhibition, % at 2.6 µM | AlphaScreen MITF homodimerization, bead proximity signal | 0.91% of 650,000 active | Microphthalmia-associated transcription factor (Homo sapiens), O75030; in the data active = inhibition above about 50%
# GPR151 activ – activators of human GPR151, primary screen, cell-based, PathHunter beta-arrestin, luminescence. G-protein coupled receptor 151 (Homo sapiens), Q8TDV0. PathHunter beta-arrestin GPR151 cells. activation, % at 11.2 µM. 1% of 650,000 active; in the data active = activation above about 4.9%
# TEAD-YAP inh – TEAD-YAP interaction inhibition, primary screen, TEAD-YAP interaction inhibitor project, luminescence, HEK-TIYL cells | inhibition, % at 9.12 µM | 1.4% of 640,000 active | TEAD-Gal4/YAP UAS-luciferase luminescence; in the data active = inhibition above about 32%
# MITF inh conf – MITF inhibitors, retest of hits, confirmation, biochemical, AlphaScreen, triplicate; shares compounds with MITF inh; AlphaScreen MITF homodimerization, biotin/His-MITF beads; inhibition, % at 2.6 µM; 16% of 4,700 active;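 active = inhibition above a cutoff derived from the DMSO control wells, cut at about 28% in these data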;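 note: inhibitors lower the bead chemiluminescence by keeping MITF from dimerizing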
# AlphaScreen DR – AlphaScreen optical interference compounds, dose response, counter-screen, biochemical, HTS; shares compounds with MITF inh; AlphaScreen optical interference counterscreen, cell-free; 6% of 480 active; IC50, µM; call rule not given here
# AS interf ctr – AlphaScreen optical interference compounds, counter-screen for MITF inhibitor project, biochemical, triplicate | LysRS AlphaScreen counterscreen, signal interference | AID 1259376, 2018 | inhibition, % at 2.6 µM | shares compounds with MITF inh | 7.6% of 4,700 active;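 active = inhibition above a cutoff derived from the DMSO control wells, cut at about 30% in these data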
# Numbers stand for hits; - = inactive; . = no result given; ! = not active in a repeat.
SMILES,FBW7 activator,MITF inh,GPR151 activ,TEAD-YAP inh,MITF inh conf,AS interf ctr,others
O=C(N/N=C/c1cccc2cccnc12)c1ccccc1,-,57,-,-,78,100,
O=C(Nc1ccc(I)cc1C(=O)NCc1ccco1)c1cccnc1,-,-,-,-,.,.,
c1ccc(OCc2nnc3sc(-c4cccnc4)nn23)cc1,-,63.6,-,-,-,-,
O=C(CSc1nc2ccccc2c(=O)n1NC(=O)c1ccccc1)c1ccc(Br)cc1,-,-,-,-,.,.,
COc1ccc(C(=O)n2ncn(C)c2=S)cc1,-,-,-,-,.,.,
COc1cccc(CN2CCN(Cc3cccc(Br)c3)CC2)c1OC,-,70,-,-,-,-,
COCCCNC(=S)NCCNc1nc2ccc(OC)cc2cc1C#N,-,-,-,-,.,.,
CN(C)CCn1nnnc1SCC1=C(C(=O)O)N2C(=O)[C@@H](NC(=O)Cc3csc(N)n3)[C@H]2SC1,-,68.3!,-,-,87.2,-,AlphaScreen DR=4.93
COc1ccc(/C=N/N=C2\NC(=O)C(CC(=O)Nc3ccc(C)cc3)S2)cc1 (stereo not given),-,72.6,-,-,-,-,
Cc1ccccc1C(OCC(O)CNCc1ccccn1)c1ccccc1 (stereo not given),-,50.7,-,-,-,33.4,
Cn1cccc1CN1CCN(Cc2ccccc2)CC1,-,69.7,-,-,-,-,
Nc1c(/C=C2\C=Nc3ccccc32)c(=O)nc2sc(N3CCOCC3)nn12,-,-,-,-,.,.,
CNC(=S)NNC(=O)C(=O)NNC(=S)NC,-,79.1,-,-,-,74.1,
COc1cccc(CN2CCN(Cc3cccc(Cl)c3)CC2)c1OC,-,73,-,-,-,-,
COc1cc(C2C(C#N)=C(N)Oc3cc(C)n(Cc4cccnc4)c(=O)c32)ccc1O (stereo not given),-,-,-,-,.,.,
O=C(Nc1nc(-c2ccc(Br)cc2)cs1)c1ncn[nH]1,-,63.0,-,-,44.2,78.0,
Cc1nc([N+](=O)[O-])nn1C12CC3CC(CC(C3)C1)C2,-,-,-,-,.,.,
CCOc1ccc2cc(C(=O)O)c(=O)[nH]c2c1,-,-,-,-,.,.,
c1ccc(CCn2nnnc2CN2CCN(c3ccccc3)CC2)cc1,-,-,-,-,.,.,
CCOC(=O)c1c(NC(=O)CSc2nnc(CNC(=O)c3ccc(OC)c(OC)c3)n2CCc2ccccc2)sc2c1CCC2,-,-,-,-,.,.,
CCC(=O)c1ccccc1OCCCN1CCN(Cc2ccccc2)CC1,-,56,-,-,-,-,
CCC(C)c1ccccc1OCCCNCCN (stereo not given),-,-,-,-,.,.,
CC(=O)CCc1ccc(OCCCN2CCN(Cc3ccccc3)CC2)cc1,-,59,-,-,-,-,
Cc1cccc(C)c1N1CCN(C(=O)c2cc3cc(Br)ccc3oc2=O)CC1,-,88,-,-,-,-,
CC1(C)C2CC=C(COCC(O)CN3CCN(Cc4ccc5c(c4)OCO5)CC3)C1C2 (stereo not given),-,70,-,-,-,-,
SMILES,FBW7 activator,MITF inh,GPR151 activ,TEAD-YAP inh,MITF inh conf,AS interf ctr,others
COCCCNc1ncnc2sc(C)c(C)c12,-,68,-,-,-,-,
Fc1ccc(C(c2nnnn2C2CCCCC2)N2CCN(Cc3ccncc3)CC2)cc1 (stereo not given),-,-,-,-,.,.,
O=C1CC(c2ccccc2)CC(O)=C1C=NCc1ccc(F)cc1 (stereo not given),-,-,-,-,.,.,
O=c1nc(SCc2cccc3ccccc23)c2c(n1CCCO)CCCC2,-,-,-,-,.,.,
COc1cc(C(=O)Nc2ccc3c(c2)OCCO3)c(Br)c(OC)c1OC,-,-,-,-,.,.,
CC(NC(=O)CSc1nnnn1-c1ccc(O)cc1)C1CC2CCC1C2 (stereo not given),-,-,-,-,.,.,
CN(C)C(=O)CSc1nc2ccccc2n1CC(=O)NC(C)(C)C,-,-,-,-,.,.,
CCC(=O)Nc1ccc(S(=O)(=O)Nc2nnc(CC)s2)cc1,-,-,-,-,.,.,
O=C(Nc1cccc(Cl)c1)Nc1cccc2c1C(=O)NC2=O,-,-,-,-,.,.,
COc1ccccc1CN1CCN(S(=O)(=O)c2ccccc2)CC1,-,63,-,-,-,-,
CCC(C)NCCOCCOc1ccc(I)cc1 (stereo not given),-,55,-,-,-,-,
Cc1ccc2c(c1)N(CC(=O)OC(CC(C)C)C(=O)NC1CCCC1)C(=O)CO2 (stereo not given),-,54,-,-,-,-,
Cc1ccc(NC(=O)CC2S/C(=N\N=C3\CSC(=O)N3)NC2=O)cc1 (stereo not given),-,82.2,-,-,68.0,100.1,
O=C(O)CCC/C=C\C[C@@H]1[C@@H](/C=C/[C@@H](O)COc2cccc(C(F)(F)F)c2)[C@H](O)C[C@@H]1O,.,-,-,.,.,.,
CC(=O)N1c2c(cc(Br)cc2S(=O)(=O)N2CCCC(C)C2)CC1C (stereo not given),-,-,-,-,.,.,
CCCCNCCOc1ccccc1OCC,-,61,-,-,33,-,AlphaScreen DR=-
CCNc1nc(NCC)nc(N/N=C/c2ccc(-c3ccc(S(N)(=O)=O)cc3)o2)n1,-,-,-,-,.,.,
Fc1ccc(N2CCN(Cc3ccco3)CC2)cc1,-,52,-,-,-,-,
COc1ccc(S(=O)(=O)N2CCN(Cc3ccc([N+](=O)[O-])cc3)CC2)cc1,-,-,-,-,.,.,
O=C(NC1CCCCC1)N1CCN2C(=O)[C@@H]3C[C@@H](O)CN3C(=O)[C@H]2C1,-,80.5,-,-,73.4,-,AlphaScreen DR=-
O=C(O)c1cccc(NS(=O)(=O)/C=C/c2ccccc2)c1,-,-,-,-,.,.,
Cc1ccc(-c2nc(C#N)c(N3CCN(C(=O)c4ccc(Cl)cc4)CC3)o2)cc1,-,68,-,-,-,-,
CN(C)CCCNc1ncnc2sc3c(c12)CCC3,-,79,-,-,-,30,
NN1C(=O)/C(=C\c2ccc(Cl)cc2)NC1=S,-,52.6,-,-,-,-,
N#C/C(=C\c1cn(CCC(N)=O)nc1-c1cccc(Cl)c1)C(=O)O,-,-,-,-,.,.,
CCN(CC)c1nc(NCCCN2CCCC2=O)nc(Nc2ccncn2)n1,-,-,-,-,.,.,
c1ccc(Nc2nc(Nc3ccc(-n4ccnc4)cc3)nc3c2ncn3-c2ccccc2)cc1,-,-,-,-,.,.,
Cc1ccc(Cl)cc1N1CCN(C(=S)NCCN2CCOCC2)CC1,-,51,-,-,-,-,
N#C/C(=C\c1ccc(-c2ccccc2C(=O)O)o1)C(=O)NCc1ccco1,-,75.9,-,-,63.9,-,AlphaScreen DR=-
